This passage reports inhibition results from PubChem BioAssay.

One may read the inhibition as the relative decrease from the control value, in per cent.

Values without a mark were called inactive. Active and inactive are the calls of the source.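 Rule for the calls: active = at least 20% inhibition of 6-phosphogluconate dehydrogenase activity; inactive = the rest.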

In the assay the target is 6-phosphogluconate dehydrogenase, decarboxylating (Homo sapiens) (UniProt P52209). In words: 6PGD enzyme inhibitors, primary screen, biochemical, human, recombinant enzyme, NADPH absorbance (AID 1159550). The conditions noted are these: recombinant 6PGD, NADPH absorbance 341 nm; at 10 µM; stronger effect = higher value.
Chain of 6-phosphogluconate dehydrogenase, decarboxylating (Homo sapiens) (P52209 whole entry, looked up): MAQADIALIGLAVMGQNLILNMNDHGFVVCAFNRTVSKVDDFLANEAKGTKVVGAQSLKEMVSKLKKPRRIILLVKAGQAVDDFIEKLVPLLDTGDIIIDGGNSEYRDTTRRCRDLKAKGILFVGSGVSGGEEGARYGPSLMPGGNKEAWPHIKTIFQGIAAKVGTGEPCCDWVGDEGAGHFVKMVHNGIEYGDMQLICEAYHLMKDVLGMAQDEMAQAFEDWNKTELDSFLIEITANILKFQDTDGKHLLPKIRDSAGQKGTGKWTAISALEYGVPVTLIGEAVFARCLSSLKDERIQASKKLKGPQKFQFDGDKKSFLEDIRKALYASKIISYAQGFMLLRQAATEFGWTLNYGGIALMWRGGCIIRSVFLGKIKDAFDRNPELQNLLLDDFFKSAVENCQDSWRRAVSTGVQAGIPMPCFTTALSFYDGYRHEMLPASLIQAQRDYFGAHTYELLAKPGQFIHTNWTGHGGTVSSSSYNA
For the molecule `CC(=O)OC1CCC2(C)C(CCC3C2CCC2(C)C3CC3OC4(CCC(C)CO4)C(C)C32)C1` (stereo not given), the inhibition is 4.61%.
`O=C(O)Cc1cc(I)c(Oc2cc(I)c(O)c(I)c2)c(I)c1`: the inhibition is -3.72%.
For the molecule `C[C@@H]1O[C@@H](O[C@H]2[C@H](O[C@H]3CC[C@@]4(C)[C@@H](CC[C@]5(C)[C@@H]4CC=C4[C@@H]6CC(C)(C)CC[C@]6(C(=O)O[C@@H]6O[C@H](CO[C@@H]7O[C@H](CO)[C@@H](O[C@@H]8O[C@@H](C)[C@H](O)[C@@H](O)[C@H]8O)[C@H](O)[C@H]7O)[C@@H](O)[C@H](O)[C@H]6O)CC[C@]45C)[C@]3(C)CO)OC[C@H](O)[C@@H]2O)[C@H](O)[C@H](O)[C@H]1O`, the inhibition is 5.65%.
For `O[n+]1ccccc1[S-].O[n+]1ccccc1[S-].[Zn]`, the inhibition was 12.7%.
Turning to `CC(=O)C1CCC2C3CC=C4CC(O)CCC4(C)C3CCC12C` (stereo not given), the inhibition is -15.3%.
With `COC(=O)c1c(Cl)c(Cl)c(C(=O)OC)c(Cl)c1Cl` the figure was -11.1%; with `CC(=O)OCC(=O)[C@@]1(O)CC[C@H]2[C@@H]3CC[C@@H]4C[C@H](O)CC[C@]4(C)[C@H]3C(=O)C[C@@]21C`, -7.21%; with `Nc1nc2c(ncn2[C@H]2C[C@H](O)[C@@H](CO)O2)c(=O)[nH]1`, -9.26%.
For `CN1c2ccccc2C(=O)N2CCc3c([nH]c4ccc(O)cc34)[C@H]21`, the inhibition was 3.55%.
With `COc1c(Cl)ccc(Cl)c1C(=O)O`, the inhibition was 7.71%.
With `C=C[C@@H](C1=CC(=O)C(OC)=CC1=O)c1ccccc1` the figure was -0.743%; with `COc1cc2c(cc1OC)[C@@H]1C(=O)c3c(O)cc4c(c3O[C@@H]1CO2)C=CC(C)(C)O4`, 12.7%.
Turning to `CC(=O)O[C@H]1CC2C(C)(C)[C@H](OC(C)=O)C=C[C@@]2(C)C2CC[C@@]3(C)C(=CC(=O)O[C@@H]3c3ccoc3)[C@]21C` (stereo not given in full), the inhibition is 0.19%.
Turning to `CC(C)(OC(=O)c1ccccc1)[C@@H]1Cc2cc3ccc(=O)oc3cc2O1`, the inhibition is 20% (active).
Take `COc1cc2c(cc1OC)[C@H]1Cc3ccc(OC)c(OC)c3CN1CC2`: the inhibition is 6.86%.
Regarding `C=C1C(C2(C)C(OC(C)=O)CC(=O)OC(C)(COC(C)=O)C2CC(=O)OC)C(OC=O)C(OC(=O)C(O)C(C)CC)C2(C)C(c3ccoc3)CC(=O)C12O` (stereo not given), the inhibition is 7.27%.
As for `O=C(O[C@@H]1Cc2c(O)cc(O)cc2O[C@@H]1c1cc(O)c(=O)c2c(O)c(O)cc([C@H]3Oc4cc(O)cc(O)c4C[C@H]3O)c2c1)c1cc(O)c(O)c(O)c1`, the inhibition is 8.68%.
Then `COc1cc2c(cc1-c1coc3c4c(c(OC)cc3c1=O)OC(C)(C)C=C4)OCO2`, with 8.44%; and `Oc1cc(O)c2c(c1)O[C@H](c1cc(O)c(O)c(O)c1)[C@H](O)[C@H]2c1c(O)cc(O)c2c1O[C@H](c1cc(O)c(O)c(O)c1)[C@H](O)[C@H]2c1c(O)cc(O)c2c1O[C@H](c1cc(O)c(O)c(O)c1)[C@H](O)C2`, with 11.5%; and `COc1ccc(-c2coc3cc(O)ccc3c2=O)c(OC)c1O`, with 1.46%.
Take `COc1ccc2c(=O)cc(-c3ccccc3OC)oc2c1`: the inhibition is 3.35%.
With `COc1ccc2c(c1)O[C@@H]1c3ccc(OC)cc3OC[C@H]21`, the inhibition was 0.294%.
With `CC1(C)C(=O)C=C[C@]2(C)C3CC[C@@]4(C)[C@H](c5ccoc5)OC(=O)[C@H]5O[C@]54[C@]3(C)C(=O)C[C@@H]12` (stereo not given in full), the inhibition is 1.03%.
As for `C=C1C(C)(C)[C@@]2(Cl)C(Cl)[C@]1(Cl)C(Cl)(Cl)C2(Cl)Cl` (stereo not given in full), the inhibition was 6.23%.
With `CC=C(C)C(=O)OC1C(OC(C)=O)[C@]2(CO)C(O)C[C@]3(C)C(=CCC4[C@@]5(C)CCC(OC6OC(C(=O)O)C(OC7OC(CO)C(O)C(O)C7O)C(O)C6OC6OC(CO)C(O)C(O)C6O)[C@](C)(CO)C5CC[C@]43C)C2CC1(C)C` (stereo not given in full) the figure was 10.9%; with `CC1CCC(C(C)C)C(O)C1` (stereo not given), -10.6%; with `CC(C)=CCC[C@@H](C)[C@H]1CC[C@@]2(C)C3=C(CC[C@]12C)[C@@]1(C)CC[C@H](O)C(C)(C)[C@@H]1CC3`, 14.5%.
As for `CC(=O)Oc1ccc(/C=C2\N=C(c3ccccc3)OC2=O)cc1`, the inhibition was 0.187%.
Then `COc1cc(O)cc(/C=C/c2ccccc2)c1`, with 10.9%; and `Cc1occc(=O)c1/C=C/O`, with 0.162%.
As to `O=C(O[C@@H]1Cc2c(O)cc(O)cc2O[C@@H]1c1cc(O)c(O)c(O)c1-c1c([C@H]2Oc3cc(O)cc(O)c3C[C@H]2O)cc(O)c(O)c1O)c1cc(O)c(O)c(O)c1`, the inhibition is 1.5%.
As to `CS(=O)(=O)CCCCN=C=S`, the inhibition was 1.33%.
As for `CC1(C)CCC2(C(=O)O)C(O)CC3(C)C(=CCC4C5(C)CCC(O)C(C)(C)C5CCC43C)C2C1` (stereo not given), the inhibition is -10.1%.
For the molecule `CC(=O)O[C@@H]1C[C@H]2C(C)(C)C(=O)[C@@H]3O[C@@H]3[C@]2(C)[C@H]2CC[C@@]3(C)[C@H](c4ccoc4)OC(=O)[C@H]4O[C@]43[C@@]21C`, the inhibition was -3.37%.
With `CC1(C)C=Cc2c(cc3occ(-c4ccc5c(c4)OCO5)c(=O)c3c2O)O1` the figure was -4.68%; with `Oc1cc(O)cc(/C=C/c2ccccc2)c1`, -1.17%.
For the molecule `CC(=O)O[C@@H]1CC2C(C)(C)CCC(=O)[C@]2(C)C2CC[C@@]3(C)[C@H](c4ccoc4)OC(=O)C4OC43[C@@]21C` (stereo not given in full), the inhibition was -0.737%.
With `COc1ccccc1/C=C/C(=O)O`, the inhibition was 11.5%.
Regarding `CC(=O)O[C@H]1CCC2(C)C(=CCC3C2CCC2(C)C3CC3OC4(CCC(C)CO4)C(C)C32)C1` (stereo not given in full), the inhibition is -0.838%.
For the molecule `O=C1C[C@@H](c2ccccc2)Oc2cc(O)cc(O)c21`, the inhibition is 17.2%.
